Assay results as given in PubChem BioAssay AID1159580 (chemical genetic matrix, 2015).
Several values for one entry are separate records, joined by “and”; a condition that tells them apart may be missing. Identical values can stand only once. The whole screen tested about 5,500 compounds, of which about 2,000 (36%) were called active. Roughly 18% stayed inconclusive and do not appear here. No stated cut-off is given here; in the data, active means normalized growth mostly below about 0.91 (no sharp cut-off); inconclusive means no clear call, values can overlap the other calls; inactive means mostly above about 0.92. This is one part of the list.

Assay: chemical genetic growth profiling, strain panel (AID 1159580);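 further: tested at 20 µM; growth read once vehicle control cultures reached saturation at 30 °C; 1 = growth at the plate median or of vehicle wells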
Conditions: growth OD

Measured: normalized growth

Nc1nc(N)c2nc(CNc3ccc(C(=O)NC(CCC(=O)O)C(=O)O)cc3)cnc2n1 (stereo unspecified)
inactive: S. cerevisiae deletion strains, locus YKL009W, strain mrt4, stronger effect = lower value 0.972 | S. cerevisiae deletion strains, locus YKL068W, stronger effect = lower value 0.981 | S. cerevisiae deletion strains, locus YKL085W, strain MDH1 (second series), stronger effect = lower value 0.986 | S. cerevisiae deletion strains, locus YKL085W, strain MDH1, stronger effect = lower value 0.986 | S. cerevisiae deletion strains, locus YKL160W, strain elf1, stronger effect = lower value 0.968 | S. cerevisiae deletion strains, locus YKL190W, strain CNB1, stronger effect = lower value 1.01 | S. cerevisiae deletion strains, locus YKR001C, strain vps1, stronger effect = lower value 0.989 | S. cerevisiae deletion strains, locus YKR026C, strain gcn3, stronger effect = lower value 0.997 | S. cerevisiae deletion strains, locus YKR091W, strain srl3, stronger effect = lower value 0.99 | S. cerevisiae deletion strains, locus YLL001W, strain dnm1, stronger effect = lower value 0.941 | S. cerevisiae deletion strains, locus YLL026W, stronger effect = lower value 0.996 | S. cerevisiae deletion strains, locus YLL041C, strain sdh2, stronger effect = lower value 0.971 | S. cerevisiae deletion strains, locus YLR027C, strain aat2, stronger effect = lower value 1 | S. cerevisiae deletion strains, locus YLR039C, strain RIC1, stronger effect = lower value 1.01 | S. cerevisiae deletion strains, locus YLR058C, strain SHM2, stronger effect = lower value 1 | S. cerevisiae deletion strains, locus YLR102C, strain apc9, stronger effect = lower value 0.972 | S. cerevisiae deletion strains, locus YLR221C, strain rsa3, stronger effect = lower value 1.06 | S. cerevisiae deletion strains, locus YLR258W, strain gsy2, stronger effect = lower value 0.974 | S. cerevisiae deletion strains, locus YLR262C, strain YPT6 (second series), stronger effect = lower value 1.03 | S. cerevisiae deletion strains, locus YLR262C, strain YPT6, stronger effect = lower value 0.952 | S. cerevisiae deletion strains, locus YLR268W, strain sec22, stronger effect = lower value 0.977 | S. cerevisiae deletion strains, locus YLR320W, strain mms22, stronger effect = lower value 1.05 | S. cerevisiae deletion strains, locus YLR330W, strain CHS5, stronger effect = lower value 1.01 | S. cerevisiae deletion strains, locus YLR342W, strain FKS1 (second series), stronger effect = lower value 1.07 | S. cerevisiae deletion strains, locus YLR342W, strain FKS1, stronger effect = lower value 1.01 | S. cerevisiae deletion strains, locus YLR357W, strain rsc2, stronger effect = lower value 0.963 | S. cerevisiae deletion strains, locus YLR370C, strain arc18, stronger effect = lower value 0.99 | S. cerevisiae deletion strains, locus YLR371W, strain rom2, stronger effect = lower value 0.973 | S. cerevisiae deletion strains, locus YLR384C, strain iki3, stronger effect = lower value 0.988 | S. cerevisiae deletion strains, locus YLR418C, strain cdc73, stronger effect = lower value 1.02 | S. cerevisiae deletion strains, locus YML016C, strain PPZ1, stronger effect = lower value 0.992 | S. cerevisiae deletion strains, locus YML032C, strain rad52, stronger effect = lower value 1.01 | S. cerevisiae deletion strains, locus YML120C, strain ndi1, stronger effect = lower value 0.979 | S. cerevisiae deletion strains, locus YML124C, strain tub3, stronger effect = lower value 0.988 | S. cerevisiae deletion strains, locus YMR058W, strain fet3, stronger effect = lower value 0.984 | S. cerevisiae deletion strains, locus YMR078C, strain ctf18, stronger effect = lower value 0.974 | S. cerevisiae deletion strains, locus YMR125W, strain sto1, stronger effect = lower value 0.967 | S. cerevisiae deletion strains, locus YMR129W, stronger effect = lower value 1 | S. cerevisiae deletion strains, locus YMR205C, strain PFK2, stronger effect = lower value 0.965 | S. cerevisiae deletion strains, locus YMR223W, strain ubp8, stronger effect = lower value 0.989 | S. cerevisiae deletion strains, locus YMR231W, strain pep5, stronger effect = lower value 1 | S. cerevisiae deletion strains, locus YMR263W, strain SAP30, stronger effect = lower value 0.99 and 1 | S. cerevisiae deletion strains, locus YMR307W, strain GAS1, stronger effect = lower value 1.16 | S. cerevisiae deletion strains, locus YNL067W, strain RPL9B, stronger effect = lower value 0.975 | S. cerevisiae deletion strains, locus YNL071W, strain lat1, stronger effect = lower value 0.998 | S. cerevisiae deletion strains, locus YNL128W, strain TEP1, stronger effect = lower value 1 | S. cerevisiae deletion strains, locus YNL153C, strain GIM3, stronger effect = lower value 1 | S. cerevisiae deletion strains, locus YNL175C, strain NOP13, stronger effect = lower value 0.989 | S. cerevisiae deletion strains, locus YNL197C, strain WHI3, stronger effect = lower value 0.956 | S. cerevisiae deletion strains, locus YNL209W, strain ssb2, stronger effect = lower value 0.987 | S. cerevisiae deletion strains, locus YNL224C, strain SQS1, stronger effect = lower value 0.981 | S. cerevisiae deletion strains, locus YNL233W, strain BNI4, stronger effect = lower value 1.01 | S. cerevisiae deletion strains, locus YNL248C, strain rpa49, stronger effect = lower value 1.02 | S. cerevisiae deletion strains, locus YNL250W, strain rad50, stronger effect = lower value 0.945 | S. cerevisiae deletion strains, locus YNL271C, strain bni1, stronger effect = lower value 0.984 | S. cerevisiae deletion strains, locus YNL298W, strain CLA4, stronger effect = lower value 0.995 | S. cerevisiae deletion strains, locus YNL307C, strain MCK1, stronger effect = lower value 0.977 | S. cerevisiae deletion strains, locus YNL322C, strain KRE1 (second series), stronger effect = lower value 0.976 | S. cerevisiae deletion strains, locus YNL322C, strain KRE1, stronger effect = lower value 0.998 and 1.01 | S. cerevisiae deletion strains, locus YNR049C, strain mso1, stronger effect = lower value 0.987 | S. cerevisiae deletion strains, locus YNR052C, strain pop2, stronger effect = lower value 0.991 | S. cerevisiae deletion strains, locus YOL006C, strain TOP1, stronger effect = lower value 0.981 | S. cerevisiae deletion strains, locus YOL012C, strain htz1 0.761 | S. cerevisiae deletion strains, locus YOL147C, strain pex11, stronger effect = lower value 0.998 | S. cerevisiae deletion strains, locus YOR001W, strain rrp6, stronger effect = lower value 1.01 | S. cerevisiae deletion strains, locus YOR061W, strain CKA2, stronger effect = lower value 0.99 | S. cerevisiae deletion strains, locus YOR069W, strain VPS5, stronger effect = lower value 0.992 | S. cerevisiae deletion strains, locus YOR070C, strain gyp1, stronger effect = lower value 0.997 | S. cerevisiae deletion strains, locus YOR080W, strain dia2, stronger effect = lower value 1.01 | S. cerevisiae deletion strains, locus YOR083W, strain WHI5 (second series), stronger effect = lower value 1 | S. cerevisiae deletion strains, locus YOR083W, strain WHI5, stronger effect = lower value 0.967 | S. cerevisiae deletion strains, locus YOR106W, strain vam3, stronger effect = lower value 0.94 | S. cerevisiae deletion strains, locus YOR136W, strain idh2, stronger effect = lower value 0.994 | S. cerevisiae deletion strains, locus YOR144C, strain elg1, stronger effect = lower value 1 | S. cerevisiae deletion strains, locus YOR184W, strain ser1, stronger effect = lower value 0.99 | S. cerevisiae deletion strains, locus YOR265W, strain rbl2, stronger effect = lower value 0.989 | S. cerevisiae deletion strains, locus YOR270C, strain vph1, stronger effect = lower value 1.05 | S. cerevisiae deletion strains, locus YOR290C, strain snf2, stronger effect = lower value 0.933 | S. cerevisiae deletion strains, locus YOR316C, strain cot1, stronger effect = lower value 0.986 | S. cerevisiae deletion strains, locus YPL051W, strain arl3, stronger effect = lower value 1 | S. cerevisiae deletion strains, locus YPL055C, strain LGE1, stronger effect = lower value 1.02 and 0.989 | S. cerevisiae deletion strains, locus YPL078C, strain atp4, stronger effect = lower value 0.955 | S. cerevisiae deletion strains, locus YPL106C, strain sse1, stronger effect = lower value 0.956 | S. cerevisiae deletion strains, locus YPL240C, strain hsp82, stronger effect = lower value 0.992 | S. cerevisiae deletion strains, locus YPL241C, strain CIN2, stronger effect = lower value 1.01 | S. cerevisiae deletion strains, locus YPR119W, strain clb2, stronger effect = lower value 0.987 | S. cerevisiae deletion strains, locus YPR141C, strain kar3, stronger effect = lower value 0.98 | S. cerevisiae deletion strains, locus YPR163C, strain tif3, stronger effect = lower value 1 | S. cerevisiae deletion strains, locus YPR167C, strain met16, stronger effect = lower value 0.989 | S. cerevisiae deletion strains, strain wtn01, stronger effect = lower value 0.965 | S. cerevisiae strains, strain wild type, stronger effect = lower value 1.01
